Bioassay records as filed in PubChem.
The list is not random: actives were taken first. Their share in the collection is about 7.1%.
SW480 rereplic = inducers of DNA re-replication in SW480 colon cancer cells | SW480 DNA re-replication, Hoechst DNA content imaging, 48 h | Potency, µM (highest dose often 46.1 µM), for inactives: at the top dose re-replication activation, usual class: activators | 340,000 tested, 1.8% active | AID 624297; further: potency means the concentration at half of the fitted maximal effect; % of control where 0% means no effect; nearly all actives have a fitted effect of over 55% in size
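SW480 cells exposed to compounds for 48 hr at 37 C, 5% CO2, then Hoechst-stained 40 min. Nuclear DNA content imaged by fluorescence scanning (405 nm excitation, 500-530 nm emission); re-replication scored as increased high-intensity nuclei.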
S2 tox = cell viability loss in ATXN counter-screen | 400,000 tested, 0.49% active | Potency, µM (series often up to 56.7 µM), hits mostly cytotoxic | AID 651635 | S2 cells (HEK-293 line with an ATXN2-luciferase reporter) viability, CellTiter-Fluor protease fluorescence, 24 h; further: potency means the concentration at half of the fitted maximal effect; nearly all actives have a fitted effect of over 40% in size
MCF10A rerep = induces DNA re-replication in MCF 10a normal breast cells. AID 624296. 350,000 tested, 2.9% active. MCF 10A DNA re-replication, Hoechst nuclear intensity, 48 h. Potency, µM (highest dose often 46.1 µM), for inactives: at the highest dose activity, positive = re-replication, most hits filed as activators; further: potency means the concentration at half of the fitted maximal effect; % of control where 0% means no effect; nearly all actives have a fitted effect of over 50% in size
PINK1 modulator = modulators of PINK1 expression | 410,000 tested, 0.2% active | Potency, µM (titrated, usually from 76.6 µM), inactives show at the top dose activation (PINK1 increase), usual class: activators | PINK1 immunofluorescence, high-content cytometry, 24 h | AID 624263; active means well fitted activation curve with a large enough effect; inconclusive means small, poorly fitted or top-dose-only effect; cell line not stated here; further: potency means the concentration at half of the fitted maximal effect; % of control where 0% means no effect; nearly all actives have a fitted effect of over 65% in size
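Stable cell line treated 24 h with compounds at 5 concentrations (CCCP controls), then fixed and immunostained for PINK1 plus nuclear and cell stains; PINK1 immunofluorescence quantified by laser-scanning microplate cytometry.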
IL1B secr inh = blocks inflammasome-driven IL-1 beta release. THP-1 LPS/ATP IL-1B secretion, AlphaLISA, 16 h; stronger effect = lower value. activity change, % at 57.5 µM. 360,000 tested, 4.7% active; in the data active means activity change below about -50%; inconclusive means mostly about -30% to -49%; further: on the % scale 0 is the no-effect control and ±100 the full control effect
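Secreted IL-1B measured by AlphaLISA bead assay after 16 h compound exposure of THP-1 cells; compounds (final up to 57.5 uM) added 1 h before LPS (250 ng/mL) and ATP (1.25 mM) stimulation; lower signal means less secretion.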
ATXN2 expr inh = inhibitors of ATXN2 expression. AID 1745845. 360,000 tested, 0.72% active. HEK-293 ATXN2-luciferase reporter, luminescence, 24 h. Potency, µM (top dose mostly 57 µM), inactives show at the top dose activity change, negative = inhibition, most hits filed as inhibitors; further: potency means the concentration at half of the fitted maximal effect; on the % scale 0 is the no-effect control and ±100 the full control effect; nearly all actives have a fitted effect of over 55% in size
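ATXN2-luciferase reporter cells (luciferase flanked by upstream and downstream ATXN2 gene portions) were treated 24 h at 37 °C with compounds at up to 57 uM. SteadyGlo luminescence gave expression; GF-AFC fluorescence gave viability.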
Starred values were filed as active, the others as inactive; [ ] = remark or other dose. Unless noted, the call rests on the fitted dose curve; in most records, active means well fitted curve in the direction sought with a large enough effect; inconclusive means small, poorly fitted or top-dose-only effect, or another doubt; inactive means no such curve, though single readings can be large; an effect the other way counts as inactive or inconclusive.

Results for Cc1cc(-c2ccc3c(c2)COc2c4ccccc4nn2-3)on1 ?
SW480 rereplic: inconclusive; S2 tox: inactive; MCF10A rerep: -2%; PINK1 modulator: 13%; IL1B secr inh: -17; ATXN2 expr inh: 46%

How did CCOc1ccccc1NC(=O)c1ccc(C(=O)Nc2ccccc2OCC)cc1 do in these assays?
S2 tox: inactive; PINK1 modulator: 2%; ATXN2 expr inh: 10%

What do the screens show for `Cc1cccc(C)c1OCC(=O)NCC1(N2CCOCC2)CCCCC1`?
PINK1 modulator: -1%

What do the screens show for `CON=C1C[C@]2(C[C@@H]3C[C@@H](C/C=C(\C)C[C@@H](C)/C=C/C=C4\CO[C@@H]5[C@H](O)C(C)=C[C@@H](C(=O)O3)[C@]45O)O2)O[C@H](/C(C)=C/C(C)C)[C@H]1C`?
S2 tox: 16µM*

How did COc1ccc(-c2cc(C(=O)Nc3cc(S(=O)(=O)N4CCOCC4)ccc3N3CCOCC3)c3ccccc3n2)cc1 do in these assays?
SW480 rereplic: -46%; S2 tox: inactive; MCF10A rerep: 2.3µM*; PINK1 modulator: 4%; IL1B secr inh: -17; ATXN2 expr inh: 2%

How did Cc1nnc(NC(=O)c2ccc3c(c2)C(=O)N(CC2CCCO2)C3=O)s1 (centres undefined) do in these assays?
SW480 rereplic: inconclusive; S2 tox: inactive; MCF10A rerep: 12µM*; PINK1 modulator: -1%[38.3 µM]; IL1B secr inh: -17; ATXN2 expr inh: 1%

Results for N#CCCN1CCN(C(=S)c2ccc(-c3cccc(Cl)c3)o2)CC1 ?
SW480 rereplic: -2%; S2 tox: inconclusive; MCF10A rerep: inconclusive; PINK1 modulator: 1%[38.3 µM]; IL1B secr inh: -24; ATXN2 expr inh: 27%

How did CCCNCc1cc(Br)ccc1OCC(=O)NCCc1ccccc1 do in these assays?
SW480 rereplic: 13%; S2 tox: inconclusive; MCF10A rerep: inconclusive; PINK1 modulator: 2%; IL1B secr inh: -52*; ATXN2 expr inh: 0%

What do the screens show for `Cc1ccc(-n2nc3c([n+]2[O-])CCc2c-3no[n+]2[O-])cc1`?
SW480 rereplic: inconclusive; S2 tox: inconclusive; MCF10A rerep: 2%; PINK1 modulator: -5%; IL1B secr inh: -78*; ATXN2 expr inh: inconclusive

Results for O=C(Nc1nc2ccccc2s1)c1cc(-c2ccco2)nc2ccccc12 ?
SW480 rereplic: inconclusive; S2 tox: inactive; MCF10A rerep: inconclusive; PINK1 modulator: 5%; IL1B secr inh: -9; ATXN2 expr inh: -16%

What do the screens show for `O=Cc1[nH]c2ccccc2c1N(C(=O)CCl)c1ccc([N+](=O)[O-])cc1`?
SW480 rereplic: inconclusive; S2 tox: inconclusive; MCF10A rerep: inconclusive; PINK1 modulator: 1%; IL1B secr inh: -67*; ATXN2 expr inh: inconclusive

What do the screens show for `Cc1c(C(=O)N(CCc2ccccc2)Cc2ccccc2)cccc1[N+](=O)[O-]`?
SW480 rereplic: inconclusive; S2 tox: inactive; MCF10A rerep: inconclusive; PINK1 modulator: 2%; IL1B secr inh: -82*; ATXN2 expr inh: inconclusive

How did Cc1ccc(C)c(OCC(=O)N2CCc3ccccc3C2)c1 do in these assays?
SW480 rereplic: -4%; S2 tox: inactive; MCF10A rerep: 12%; PINK1 modulator: 2%; IL1B secr inh: -27; ATXN2 expr inh: 29%

Results for COc1ccc(O)c(/C=N/NC(=O)c2ccc(N3CCCC3=O)cc2)c1 ?
SW480 rereplic: 2.3µM*; S2 tox: inactive; MCF10A rerep: 11%; PINK1 modulator: 12%; IL1B secr inh: 13; ATXN2 expr inh: 25µM*

Results for CCC(C)NCCOCCOc1ccc(Cl)c2ccccc12 (centres undefined) ?
SW480 rereplic: inconclusive; S2 tox: inconclusive; MCF10A rerep: inconclusive; PINK1 modulator: -2%; IL1B secr inh: -104*; ATXN2 expr inh: -15%[11.3 µM]

What do the screens show for `COc1ccccc1CNc1ccnc(-c2ccc(N(C)C)cc2)n1`?
PINK1 modulator: 2%

What do the screens show for `CCOc1ccc(NC(=O)Cn2nc(SC)c(S(=O)(=O)c3ccccc3)c2N)cc1`?
S2 tox: inactive; PINK1 modulator: -1%; ATXN2 expr inh: -14%

What do the screens show for `CC1(C(=O)NS(=O)(=O)c2cccc(F)c2)CCN1C(=O)c1ccccc1` (centres undefined)?
S2 tox: inactive; PINK1 modulator: 0%; IL1B secr inh: 22; ATXN2 expr inh: 2%

How did O=C(Cn1nc(-c2ccccc2)ccc1=O)Nc1ccc(N2CCN(C(=O)c3cccs3)CC2)cc1 do in these assays?
SW480 rereplic: -3%; S2 tox: inactive; MCF10A rerep: 4%; PINK1 modulator: 1%; IL1B secr inh: -57*; ATXN2 expr inh: -29%

Results for Cc1c2c(n3c(nc4ccccc43)c1C#N)N(CCCN(C)C)CC2 ?
SW480 rereplic: 9.2µM*; MCF10A rerep: 15µM*; PINK1 modulator: -2%; IL1B secr inh: -22; ATXN2 expr inh: inconclusive

How did O=C(c1cccs1)N1CCc2c([nH]c3ccccc23)C1c1ccccn1 (centres undefined) do in these assays?
SW480 rereplic: 18%; S2 tox: inactive; MCF10A rerep: 12%; PINK1 modulator: 2%; IL1B secr inh: inconclusive; ATXN2 expr inh: -12%

How did COc1cc(CC(=O)OCc2cccc([N+](=O)[O-])c2)cc(OC)c1OC do in these assays?
SW480 rereplic: -20%; S2 tox: inactive; MCF10A rerep: 1%; PINK1 modulator: 3%; IL1B secr inh: 11; ATXN2 expr inh: -6%

Results for Cc1nn(-c2ccccc2)c(N)c1N=Nc1cccnc1 ?
SW480 rereplic: -3%; S2 tox: inconclusive; MCF10A rerep: -1%; PINK1 modulator: 1%; IL1B secr inh: 0

What do the screens show for `O=C(CN1CCN(C2CCCCC2)C(=O)C1=O)Nc1ccc(Cl)cc1`?
S2 tox: inactive; PINK1 modulator: 1%; ATXN2 expr inh: -17%

How did CCC(=O)N1N=C(c2ccccc2)CC1c1ccccc1 (centres undefined) do in these assays?
SW480 rereplic: -55%; S2 tox: inactive; MCF10A rerep: 2%; PINK1 modulator: -2%; IL1B secr inh: -5; ATXN2 expr inh: 6%

What do the screens show for `COc1ccccc1N1CCN(CCCNC(=O)c2cnn(-c3cccc(Cl)c3)c2C2CCN(C(=O)OC(C)(C)C)CC2)CC1`?
PINK1 modulator: -3%

What do the screens show for `CC(OC(=O)c1ccc(NC(=O)CC#N)cc1)C(=O)NC(c1ccccc1)c1ccccc1` (centres undefined)?
SW480 rereplic: 1%; S2 tox: inactive; MCF10A rerep: 2%; PINK1 modulator: inconclusive; IL1B secr inh: 3; ATXN2 expr inh: 0%

What do the screens show for `COc1cc(Nc2nc(-c3ccccc3)c3cc(C)ccc3n2)cc(OC)c1OC`?
SW480 rereplic: 5%; S2 tox: inactive; MCF10A rerep: inconclusive; PINK1 modulator: 6%; IL1B secr inh: -65*; ATXN2 expr inh: -11%

Results for Cc1cc(OCc2nc(N)nc(N)c2-c2ccc(Cl)c(Cl)c2)ccc1[N+](=O)[O-] ?
SW480 rereplic: inconclusive; S2 tox: inactive; MCF10A rerep: inconclusive; PINK1 modulator: 4%; IL1B secr inh: -53*; ATXN2 expr inh: inconclusive
